Compound activity: PubChem, National Center for Advancing Translational Sciences (NCATS)
Most compounds without a hit are left out; they make up all but 0.95% or so of the library.
Giardia FBPA inh-1: inhibitors of Giardia lamblia fructose-1,6-bisphosphate aldolase; purified Giardia FBPA; Potency, µM (series often up to 59.6 µM), inactives show at the top dose activity, negative = inhibition, hits mostly inhibitors; actives 0.71% (n = 290,000); AID 2451; note: nearly all actives have a fitted effect of over 55% in size
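Giardia FBPA (40 nM reagent) was preincubated 10 min at RT with compound (up to 57.5 uM final), then substrate plus GAPDH/TPI/NAD/arsenate coupling system with diaphorase/resazurin was added; resorufin fluorescence (525/598 nm) was read after 20 min.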
RE007 growth inh: less growth of the S. pombe RE007 Vpr strain; S. pombe RE007 Vpr strain, BacTiter-Glo ATP luminescence, 24 h; AID 651644; Potency, µM (doses to about 92.2 µM), inactives show at the top dose activity change, negative = less growth, hits mostly inhibitors; actives 0.21% (n = 360,000); active = well fitted falling curve with a large enough effect; inconclusive = small, poorly fitted or top-dose-only effect; inactive = no such curve, though single readings can be large or run the other way; note: nearly all actives have a fitted effect of over 50% in size
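Fission yeast strain RE007, carrying one chromosomally integrated HIV-1 vpr copy, was seeded at OD 0.01 in PMG+AL medium with 23 nL pinned compound. After 24 h at 30 °C and 99% humidity, viability was read by BacTiter-Glo luminescence.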
LmPK inhibitor: inhibitors of Leishmania mexicana pyruvate kinase | Q27686 | purified LmPK, Kinase-Glo ATP luminescence, 1 h | Potency, µM (series often up to 57.5 µM), for the others: at the top dose activity change, negative = inhibition, hits mostly inhibitors | actives 0.37% (n = 290,000)
Target sequence (Q27686 whole entry, looked up): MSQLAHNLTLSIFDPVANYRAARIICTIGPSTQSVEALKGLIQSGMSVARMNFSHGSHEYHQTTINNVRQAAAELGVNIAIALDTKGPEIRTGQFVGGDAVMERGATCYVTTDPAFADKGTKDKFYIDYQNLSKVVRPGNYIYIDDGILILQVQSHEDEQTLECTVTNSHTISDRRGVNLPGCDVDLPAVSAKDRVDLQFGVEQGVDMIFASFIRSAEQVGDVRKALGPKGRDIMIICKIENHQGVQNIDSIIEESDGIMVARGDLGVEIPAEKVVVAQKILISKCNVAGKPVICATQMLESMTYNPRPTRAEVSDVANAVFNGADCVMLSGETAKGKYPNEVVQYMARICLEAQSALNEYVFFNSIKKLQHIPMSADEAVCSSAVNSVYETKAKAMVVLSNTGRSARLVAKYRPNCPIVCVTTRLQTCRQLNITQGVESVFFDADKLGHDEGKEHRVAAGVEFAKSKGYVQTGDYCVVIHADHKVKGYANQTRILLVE
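Screened at intermediate enzyme activity to detect both inhibitors and activators: LmPK at 0.1 nM, with a 0.5 nM enzyme column as activation reference. PEP 0.5 mM, ADP 0.1 mM; ATP detected by luminescence after 1 h.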
Tb PYK inh: inhibitors of Trypanosoma brucei pyruvate kinase; Q57TT1; TbPYK enzyme, Kinase-Glo Plus ATP luminescence, 45 min; Potency, µM (series often up to 76.8 µM), without a hit: at the top dose activity, negative = inhibition, most hits filed as inhibitors; actives 0.12% (n = 410,000); note: nearly all actives have a fitted effect of over 50% in size
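Activity of T. brucei pyruvate kinase was followed by Kinase-Glo Plus luminescence after the enzyme reacted 45 min at room temperature with 130 uM ADP (final) and substrate. Test compounds were added before ADP at multiple concentrations.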
Giardia growth: inhibitors of Giardia lamblia growth | shares compounds with Giardia FBPA inh-1 | Potency, µM (series often up to 57.5 µM), inactives show at the top dose activity change, negative = inhibition, usual class: inhibitors | Giardia lamblia trophozoite growth inhibition | actives 5% (n = 1,500);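 note: trophozoites exposed to compound for 48 h at 37 °C; nearly all actives have a fitted effect of over 70% in size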
Mammal cell tox: toxic to mammalian cells in Giardia aldolase counter-screen; Potency, µM (top dose mostly 57.5 µM), without a hit: top-dose viability change, negative = toxicity, usual class: inhibitors; mammalian cell viability counter-screen, qHTS; actives 4% (n = 1,500); shares compounds with Giardia FBPA inh-1;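 note: Chinese hamster ovary cells used as mammalian cytotoxicity surrogate; viability measured as cellular ATP by luminescence; compound exposure lasted 48 h before reading; nearly all actives have a fitted effect of over 60% in size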
Giardia FBPA inh-2: confirmation of Giardia fructose-bisphosphate aldolase inhibitors. purified Giardia aldolase enzyme activity, qHTS. shares compounds with Giardia FBPA inh-1. Potency, µM (doses to about 57.5 µM), without a hit: at the highest dose activity change, negative = inhibition, hits mostly inhibitors. actives 5% (n = 1,500); note: nearly all actives have a fitted effect of over 45% in size
Rabbit FBPA inh: selectivity test for Giardia aldolase inhibitors: rabbit aldolase; Potency, µM (top dose mostly 57.5 µM), for inactives: at the highest dose activity, negative = inhibition, hits mostly inhibitors; Rabbit muscle FBPA enzyme inhibition, selectivity counter-screen; actives 4% (n = 1,500); shares compounds with Giardia FBPA inh-1; note: nearly all actives have a fitted effect of over 60% in size
GAPDH counter: counter-screen for Giardia aldolase inhibitors: GAPDH coupling enzyme. shares compounds with Giardia FBPA inh-1. GAPDH coupling enzyme counterscreen, biochemical, qHTS. Potency, µM (highest dose often 57.5 µM), for the others: at the top dose activity change, negative = inhibition, most hits filed as inhibitors. actives 6% (n = 1,500). AID 2795; note: nearly all actives have a fitted effect of over 55% in size
The depositor's hits bear a star; ? = inconclusive; / = no result shown; ! = a repeat was not active; [ ] = dose if it differs, or a comment. Unless noted, calls come from the whole dose curve; as a rule, active = well fitted curve in the direction sought with a large enough effect; inconclusive = small, poorly fitted or top-dose-only effect, or another doubt; inactive = no such curve, though single readings can be large; an effect the other way counts as inactive or inconclusive. % is set by controls: 0 for no effect and ±100 for the full control effect; potency is the fitted concentration of half-maximal effect.

SMILES	Giardia FBPA inh-1	RE007 growth inh	LmPK inhibitor	Tb PYK inh	Giardia growth	Mammal cell tox	Giardia FBPA inh-2	Rabbit FBPA inh	GAPDH counter
CCCC(=O)NC(c1ccco1)c1cc([N+](=O)[O-])c2cccnc2c1O (stereo unspecified)	7.1µM*	-18%	-15%	-3%	?	-7%	-28%	-25%	?
Nc1nc(=S)c2ncn(C3OC(CO)C(O)C3O)c2[nH]1 (stereo unspecified)	6.3µM*	-2%	1%	-6%	3%[10.4 µM]	2%	1%	2%	1%
COc1cc(OC)c(C2CC(=O)N3CN(C)CSC3=C2C#N)cc1OC (stereo unspecified)	0.56µM*	-8%	?	?	6%[38.3 µM]	-11%	?	-27%	?
CC1(O)CCC2C3CCC4=CC(=O)CCC4(C)C3(F)C(O)CC21C (stereo unspecified)	/	/	/	-3%	/	/	/	/	/
O=C(Nc1nccc(-c2cccs2)n1)c1ccccc1Cl	7.9µM*	-9%	0%	-1%	-6%	-9%	25µM*	25µM*	16µM*
Nc1nonc1C(=O)OCC(=O)c1ccc(Cl)cc1	6%	-7%	4%	3%	/	/	/	/	/
O=C(NCCCN1CCN(c2ccccc2F)CC1)c1ccc2nc(N3CCCCC3)sc2c1	/	/	/	-2%	/	/	/	/	/
CN1CC[C@]2(C)c3cc(O)ccc3N(C)[C@@H]12	1µM*	/	/	/	-2%[19.1 µM]	-23%[28.7 µM]	2.2µM*	3.2µM*	3.2µM*
CCCn1c(C(C)NS(=O)(=O)c2ccccc2)n[nH]c1=S (stereo unspecified)	10µM*	2%	-18%	?	73%	12%	-1%	-1%	6%
CC1=C(C(=O)OCc2ccccc2)C(c2ccc(C3CCCCC3)cc2)NC(=O)N1CCCCCC(=O)O (stereo unspecified)	18%	/	/	/	/	/	/	/	/
CC(C)C(NC(=O)c1ccc2c(c1)OCO2)C(=O)N/N=C/c1cccs1 (stereo unspecified)	11%	1%	0%	13%	/	/	/	/	/
COC(=O)[C@H](CCSC)NC(=O)c1ccc(NC[C@@H](N)CS)cc1-c1ccccc1	-14%	/	/	/	/	/	/	/	/
CCCCNC(=O)C(c1ccc(OCC(=O)OC)c(C(=O)OC)c1)N(CCC1=CCCCC1)C(=O)CCCCCN1C(=O)NC(c2ccc(-c3ccccc3)cc2)C(C(=O)OCc2ccccc2)=C1C (stereo unspecified)	6%	/	/	/	/	/	/	/	/
CCOC(=O)c1ccc(N=Nc2c(C)[nH]n(-c3ccccc3)c2=O)cc1	10µM*	-7%	0%	0%	?	9%	1%	1%	9%
OCC1OC(n2cnc3c(=S)nc[nH]c32)C(O)C1O (stereo unspecified)	4.5µM*	/	/	?	?	6.3µM*	2%	2%	-6%
O=C(O)c1ncn(Cc2ccc(Br)cc2)c1C(=O)O	14µM*	5%	0%	12%	-20%	1%	21%	22%	25%
CCOc1ccc(-n2c(O)c(N=Nc3c(C)n(C)n(-c4ccccc4)c3=O)c(=O)[nH]c2=O)cc1	16µM*	0%	1%	0%	?	7%	2%	-14%	-13%
CC(=O)NNC(=O)c1sc(=S)n2c1[nH]c(=O)c1sccc12	18µM*	-12%	-11%	?	-20%	3%	13%	?	-24%
NC(=O)c1cccc2c1-c1ccccc1/C2=N/NC(N)=S	11µM*	-9%	-4%	-2%	-23%	-28%	-3%	0%	9%
CCOc1ccc(-c2csc(NC(=O)C3CCCO3)n2)cc1 (stereo unspecified)	-2%	7%	-4%	4%	/	/	/	/	/
O=C1N=c2ccc([N+](=O)[O-])cc2=C1c1sc(=O)[nH]c1O	?	-3%	?	-30%	/	/	/	/	/
CCOC(=O)N1CCN(C(=S)NC(=O)c2ccc(F)c(F)c2)CC1	16µM*	-9%	-13%	-5%	59%	-15%	2%	6%	10%
CCn1c(C(C)NS(=O)(=O)c2ccc(Cl)cc2)n[nH]c1=S (stereo unspecified)	11µM*	3%	2%	?	14%	-6%	6%	4%	13%
COc1ccc(CN2CCN(Cc3ccco3)CC2)c(OC)c1	13µM*	2%	-2%	5%	?	-2%	-1%	4%	5%
CCCCCCCCCCCCCCCCCCOP(=O)([O-])OC1CC[N+](C)(C)CC1	/	/	/	4%[33.2 µM]	/	/	/	/	/
SMILES	Giardia FBPA inh-1	RE007 growth inh	LmPK inhibitor	Tb PYK inh	Giardia growth	Mammal cell tox	Giardia FBPA inh-2	Rabbit FBPA inh	GAPDH counter
O=C(Nc1cccc(Cl)c1)Nc1ncc(CCNc2ncnc3ccsc23)s1	/	/	/	0%	/	/	/	/	/
COC(=O)C/C=C\[C@@H](C)[C@@H](/C=N\OC[C@@H](C)[C@H](OCc1ccccc1)C(C)C)NS(=O)(=O)c1ccc(C)cc1	0%[12.9 µM]	/	/	/	/	/	/	/	/
Cc1ccccc1NC(=O)c1c(NC(=O)C(C)Oc2cccc(Cl)c2)sc2c1CCCC2 (stereo unspecified)	/	/	/	4%	/	/	/	/	/
CCOc1ccc(-c2n[nH]c(=S)n2Cc2ccccc2)cc1	20%	-3%	?	?	/	/	/	/	/
CC(C)(C)C(=O)Nc1ccc2nc(SCC(=O)N3CCCC3)sc2c1	/	/	/	3%	/	/	/	/	/
O=C(O)c1cccc(-c2ccc(/C=N/Nc3nn[nH]n3)o2)c1	16µM*	1%	-4%	-4%	-12%	5%	-1%	-11%	-1%
Cc1cccc(NC2=C/C(=N/S(=O)(=O)c3cccs3)c3ccccc3C2=O)c1	0.2µM*	-3%	-15%	-30%	16µM*	20µM*	?	-15%	2.5µM*
Cc1nnc(SCC2=C(C(=O)O)N3C(=O)C(NC(=O)Cn4ncc(Cl)c4C)C3SC2)s1 (stereo unspecified)	20µM*	-6%	37%	-13%	-21%	-4%	-8%	-5%	0%
Cc1ccc(N=Nc2c(O)ccc3n[nH]nc23)cc1	16µM*	?	?	-22%	?	-1%	?	-21%	-2%
Cc1cc(C)c(NC(=S)N(CCc2ccncc2)C(C)C)c(C)c1	10µM*	-21%	-1%	9%	-6%[38.3 µM]	-13%	3%	2%	-4%
O=C(NC(=S)N1CCN(c2ccc(O)cc2)CC1)c1cccs1	13µM*	-4%	-5%	-18%	15%	14%	-19%	-2%	19%
NC1(C(=O)O)CCC1	-5%	/	/	/	/	/	/	/	/
CCOCCCn1c(=O)c2ccccc2n2c(=S)[nH]nc12	13µM*	1%	2%	-30%	28%	5%	9%	18%	10%
CC(C)=CCC1=C(O)[C@](O)(CC=C(C)C)C(=O)C(C(=O)CC(C)C)=C1O	-8%	/	/	/	/	/	/	/	/
